# PubChem BioAssay (NCI)
# About 83,000 compounds went through this panel and 20% of them were active in at least one assay; those are over-represented in the sample as a whole.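 Cell lines were cultured in 96-well plates, exposed to a single compound concentration, and assessed for percent growth 48 hours later.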 A number with no mark means an inactive call. Calls of active or inactive are those of the source. Rule for the calls: active = growth percent below 10; inactive = the rest.
# Columns and labels:
# Assay in all cases: NCI-60 one-dose screen, 48 h (100 = growth as untreated, 0 = no growth, -100 = all killed)
# Conditions in all cases: 10 µM unless noted
# [1] = tested on: HCT-15 colon
# [2] = tested on: HT29 colon
# [3] = tested on: SNB-75 CNS
# [4] = tested on: U251 CNS
# [5] = tested on: PC-3 prostate
# [6] = tested on: SK-MEL-5 melanoma
# [7] = tested on: UACC-62 melanoma
# [8] = tested on: LOX IMVI melanoma
# [9] = tested on: SK-MEL-28 melanoma
Compound,growth [1],growth [2],growth [3],growth [4],growth [5],growth [6],growth [7],growth [8],growth [9]
COc1cccc(CNc2ncnc3c2ncn3C2OC(CO)C(O)C2O)c1O (configuration not stated),4.06% (active),26.5%,-12.4% (active),12.6%,15.7%,14.4%,6.74% (active),-0.915% (active),29%
CCN1CC(=O)N(/N=C2\C(=O)Nc3ccccc32)C1=S,95.1%,102%,80.3%,99.2%,92%,79.4%,76.4%,86.5%,111%
CCNc1nc(-c2ccc(Cl)c(OC)c2)c(-c2ccnc(NCCCNS(=O)(=O)c3ccc(Cl)cc3)n2)s1,61.6%,19.1%,77.6%,,29.4%,48.2%,29.7%,,38.9%
Cc1ccccc1NC(=O)c1sc2nc(C)c(C(=O)/C=C/c3ccccc3)cc2c1N,-1.44% (active),-5.48% (active),-7.36% (active),-35% (active),29%,17.7%,7.17% (active),-85.9% (active),42%
C#CCn1cnc2c(Nc3cccc(NC(=O)C=C)c3)ncnc21,73.3%,90.6%,66%,88.2%,71.5%,88.7%,82.6%,100%,87.6%
CN(Cc1ccc(C(F)(F)F)cc1)CC(O)C(=O)Nc1ccc(Cl)cc1 (configuration not stated),-15.4% (active),1.26% (active),24.6%,-82.3% (active),22%,8.39% (active),29.7%,-85.4% (active),85.8%
O=C(/C=C(/C=C/c1cccc2[nH]ccc12)OB(F)F)/C=C/c1cccc2[nH]ccc12,-58.4% (active),-52.8% (active),-40.4% (active),-87% (active),-42.5% (active),-78.3% (active),-51.8% (active),-81.1% (active),-14.3% (active)
O=C(Nc1ccc(NC(=O)c2cc(=O)[nH]c3ccccc23)cc1)Nc1cccc(C(F)(F)F)c1,95.3%,67.8%,58.5%,19.5%,69.8%,,68%,21%,63.6%
O=C1NCCC12CCN(c1c(Cl)cncc1-c1ccc(O)cc1)CC2,105%,94.2%,112%,94.9%,98.8%,94.4%,90.2%,,103%
Cc1cc(N)c2cc(NC(=O)/C=C\c3ccccc3Cl)ccc2n1,10.9%,-64.4% (active),-90.8% (active),-85.9% (active),-91.5% (active),-94.9% (active),-80.9% (active),-75.1% (active),-96.1% (active)
N=C(N)c1ccc(-c2ccc(-c3ccc(F)cc3)o2)o1,-0.304% (active),-20.3% (active),20%,-11.7% (active),19.3%,21.7%,57.5%,-61.6% (active),65.1%
N#CC1=C(N)Oc2c(sc3c(F)cccc23)C1c1ccc(F)cc1 (configuration not stated),26%,6.86% (active),6.01% (active),22.2%,28.7%,22.3%,29.2%,32.2%,64%
O=C(CCCCCCN1CC(=O)N2[C@H](c3cc(Br)cs3)c3[nH]c4ccccc4c3C[C@H]2C1=O)NO,96.9%,50.7%,26.2%,33.3%,46.9%,27%,12%,8.65% (active),27.7%
C=CCn1c(SCC(=O)NCc2cc(C)c(O)c(C)c2)nc2ccc(Cl)cc2c1=O,95.6%,102%,67.5%,102%,96.1%,93.2%,81.9%,100%,109%
CC1=C(Nc2ccc(N3CCN(C)CC3)cc2)C(=O)c2cncnc2C1=O,94.2%,112%,131%,83.6%,21.7%,81.5%,93.8%,-13.6% (active),121%
CCOC(=O)Cn1c(O)c(N=Nc2ccc(S(N)(=O)=O)cc2)c2cc(Br)ccc21,85.4%,63.7%,78%,86.2%,70.8%,88.3%,83.3%,86%,85.2%
O=C(Cn1cc(CN2C(=O)c3ccccc3S2(=O)=O)nn1)Nc1nc2ccccc2s1,107%,97.9%,81.2%,98.7%,93.2%,104%,97.5%,92.5%,106%
Cc1nnc(-n2c(O)cc(=O)n(-c3ccccc3)c2=S)nc1/C=C/c1ccc(N(C)C)cc1,28.9%,24.3%,17.3%,53.7%,67.1%,60.6%,11.7%,18.8%,58.6%
Cc1ccccc1/C=C1\CN(C(=O)OC(C)(C)C)C/C(=C\c2ccccc2C)C1=O,1.66% (active),-26.4% (active),53.4%,0.0873% (active),21.9%,83%,28.7%,-62.4% (active),55.5%
